Drawing on publication PMC7862700, “An all-to-all approach to the identification of sequence-specific readers for epigenetic DNA modifications on cytosine”, this text covers binding signal for one sequence.

Holding throughout (assay): DAPPL (digital affinity profiling via proximity ligation, sequencing); 10 mM Tris-HCl pH 7.5, 50 mM NaCl, 1 mM DTT, 4% glycerol, room temperature, 30 min; GST-TFs on glutathione beads, 16-mer random dsDNA library, 0.1% formaldehyde crosslink after washing; high values mean tight binding
Assay [1] deals with T1, FEV (Homo sapiens, UniProt Q99581 1-238).
T1 sequence: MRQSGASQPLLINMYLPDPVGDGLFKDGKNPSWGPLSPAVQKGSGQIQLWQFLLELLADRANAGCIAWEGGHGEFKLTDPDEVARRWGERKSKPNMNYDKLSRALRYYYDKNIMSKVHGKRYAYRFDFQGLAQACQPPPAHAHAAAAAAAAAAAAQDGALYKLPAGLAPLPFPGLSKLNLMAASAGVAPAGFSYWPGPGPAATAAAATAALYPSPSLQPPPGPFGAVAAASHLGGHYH
Particulars: protein: recombinant; tags: N-terminal GST; dsDNA, one strand shown. The essentials:
(§1)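 In yeast, human transcription factors were expressed with a GST fusion, then pulled down on glutathione beads and given DNA barcodes. Pooled with a tag-only sample, they were exposed to 200 nmole of a 16-mer random double-stranded DNA library (Tris/NaCl/DTT/glycerol buffer, room temperature, 30 min), washed, crosslinked with 0.1% formaldehyde, proximity-ligated using BsaI/T4 ligase for 1 h at 37 °C, PCR-amplified and read on an Illumina NextSeq500. Each hexamer's frequency of reads for a factor, divided by the matching frequency for the tag-only sample, gives the binding signal.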

For assay [2], the target named is ETV5 (Homo sapiens, UniProt P41161 1-510). Conditions: protein: recombinant; tags: N-terminal GST; dsDNA, one strand shown. The essentials: as §1
For assay [3], the target named is HSF1 (Homo sapiens, UniProt Q00613 1-529). Conditions: protein: recombinant; tags: N-terminal GST; chain copies: 3; dsDNA, one strand shown. The method, boiled down: as §1
Assay [4] addresses T2, SPIC (Homo sapiens, UniProt Q8N5J4 1-248).
T2 sequence: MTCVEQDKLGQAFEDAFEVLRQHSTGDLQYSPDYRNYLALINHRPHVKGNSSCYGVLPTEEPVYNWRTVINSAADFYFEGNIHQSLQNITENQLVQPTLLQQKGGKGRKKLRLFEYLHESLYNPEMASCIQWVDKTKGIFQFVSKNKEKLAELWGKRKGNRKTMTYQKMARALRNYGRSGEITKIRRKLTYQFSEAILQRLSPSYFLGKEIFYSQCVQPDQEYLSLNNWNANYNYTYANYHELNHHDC
Particulars: protein: recombinant; tags: N-terminal GST; dsDNA, one strand shown. The essentials:
as §1

Assay [5] has as its target ELF4 (Homo sapiens, UniProt Q99607 1-663). Particulars: protein: recombinant; tags: N-terminal GST; dsDNA, one strand shown. The essentials:
as §1

The target of assay [6] is T3, ELK4 (Homo sapiens, UniProt P28324-2 1-405).
T3 sequence: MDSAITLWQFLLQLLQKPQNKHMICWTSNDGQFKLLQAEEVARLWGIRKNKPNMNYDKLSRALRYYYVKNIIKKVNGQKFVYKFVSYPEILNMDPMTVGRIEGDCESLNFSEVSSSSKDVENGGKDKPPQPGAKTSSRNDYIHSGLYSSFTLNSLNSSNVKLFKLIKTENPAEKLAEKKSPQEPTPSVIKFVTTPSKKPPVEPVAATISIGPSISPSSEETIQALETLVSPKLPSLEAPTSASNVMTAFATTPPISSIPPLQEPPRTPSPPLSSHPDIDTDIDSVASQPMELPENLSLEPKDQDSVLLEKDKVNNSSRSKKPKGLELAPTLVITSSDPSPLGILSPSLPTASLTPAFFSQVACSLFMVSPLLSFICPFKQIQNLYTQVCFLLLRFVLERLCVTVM
Particulars: protein: recombinant; tags: N-terminal GST; dsDNA, one strand shown. The essentials: as §1

Assay [7] has as its target T4, ETV2 (Homo sapiens, UniProt O00321 1-342).
T4 sequence: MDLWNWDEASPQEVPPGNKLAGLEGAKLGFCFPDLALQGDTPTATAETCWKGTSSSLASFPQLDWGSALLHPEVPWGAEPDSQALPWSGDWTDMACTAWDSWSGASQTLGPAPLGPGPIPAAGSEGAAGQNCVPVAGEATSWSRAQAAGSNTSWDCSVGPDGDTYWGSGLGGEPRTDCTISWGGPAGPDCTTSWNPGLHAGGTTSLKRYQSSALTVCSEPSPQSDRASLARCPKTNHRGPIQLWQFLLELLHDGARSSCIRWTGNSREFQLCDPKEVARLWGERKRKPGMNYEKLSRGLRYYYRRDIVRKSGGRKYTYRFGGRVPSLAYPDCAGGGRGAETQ
Particulars: protein: recombinant; tags: N-terminal GST; dsDNA, one strand shown. The method, boiled down: as §1

The target of assay [8] is T5, ELF3 (Homo sapiens, UniProt P78545 1-371).
T5 sequence: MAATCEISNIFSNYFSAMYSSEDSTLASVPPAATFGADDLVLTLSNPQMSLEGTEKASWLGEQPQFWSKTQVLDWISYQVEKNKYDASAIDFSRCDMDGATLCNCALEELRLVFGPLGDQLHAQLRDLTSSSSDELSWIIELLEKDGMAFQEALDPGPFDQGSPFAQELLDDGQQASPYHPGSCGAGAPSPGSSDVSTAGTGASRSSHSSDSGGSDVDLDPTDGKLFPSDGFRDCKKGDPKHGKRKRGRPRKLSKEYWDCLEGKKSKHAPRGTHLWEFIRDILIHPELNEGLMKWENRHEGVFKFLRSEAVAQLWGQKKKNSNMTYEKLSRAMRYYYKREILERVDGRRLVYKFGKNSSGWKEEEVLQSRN
Particulars: protein: recombinant; tags: N-terminal GST; dsDNA, one strand shown. The method, boiled down:
as §1

Assay [9] has as its target CRX (Homo sapiens, UniProt O43186 1-299). Particulars: protein: recombinant; tags: N-terminal GST; dsDNA, one strand shown. The method, boiled down: as §1
The target of assay [10] is ETV1 (Homo sapiens, UniProt P50549 1-477). Particulars: protein: recombinant; tags: N-terminal GST; dsDNA, one strand shown. The method, boiled down:
as §1

Assay [11] has as its target T6, ERF (Homo sapiens, UniProt P50548 1-548).
T6 sequence: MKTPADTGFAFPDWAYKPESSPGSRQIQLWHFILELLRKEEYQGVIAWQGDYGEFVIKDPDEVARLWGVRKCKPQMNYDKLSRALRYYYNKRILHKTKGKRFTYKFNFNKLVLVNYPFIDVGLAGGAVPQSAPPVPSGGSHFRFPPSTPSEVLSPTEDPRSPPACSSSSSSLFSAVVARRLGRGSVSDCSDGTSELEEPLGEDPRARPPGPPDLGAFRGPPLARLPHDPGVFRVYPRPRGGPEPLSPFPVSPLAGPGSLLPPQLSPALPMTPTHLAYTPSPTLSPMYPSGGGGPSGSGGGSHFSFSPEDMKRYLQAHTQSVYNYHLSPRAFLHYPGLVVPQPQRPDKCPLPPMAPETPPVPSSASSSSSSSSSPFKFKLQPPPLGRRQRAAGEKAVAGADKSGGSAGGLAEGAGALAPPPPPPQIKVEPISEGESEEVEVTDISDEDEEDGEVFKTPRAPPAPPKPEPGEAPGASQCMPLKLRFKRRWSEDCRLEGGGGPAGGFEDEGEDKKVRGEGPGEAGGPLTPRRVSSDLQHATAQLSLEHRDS
Conditions: protein: recombinant; tags: N-terminal GST; dsDNA, one strand shown. The method, boiled down:
as §1

The target in assay [12] is T7, ETV3L (Homo sapiens, UniProt Q6ZN32 1-361).
T7 sequence: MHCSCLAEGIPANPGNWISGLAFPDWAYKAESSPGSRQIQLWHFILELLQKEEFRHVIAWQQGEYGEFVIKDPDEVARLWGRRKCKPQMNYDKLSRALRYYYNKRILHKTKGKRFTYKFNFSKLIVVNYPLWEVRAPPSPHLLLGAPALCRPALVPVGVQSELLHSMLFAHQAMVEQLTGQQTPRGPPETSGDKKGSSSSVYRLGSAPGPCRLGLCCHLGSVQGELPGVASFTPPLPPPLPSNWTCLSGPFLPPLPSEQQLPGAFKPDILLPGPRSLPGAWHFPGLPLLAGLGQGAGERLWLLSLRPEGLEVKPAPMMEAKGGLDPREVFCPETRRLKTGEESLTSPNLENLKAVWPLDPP
Conditions: protein: recombinant; tags: N-terminal GST; dsDNA, one strand shown. The essentials:
as §1

Assay [13] addresses T8, ETS2 (Homo sapiens, UniProt P15036 1-469).
T8 sequence: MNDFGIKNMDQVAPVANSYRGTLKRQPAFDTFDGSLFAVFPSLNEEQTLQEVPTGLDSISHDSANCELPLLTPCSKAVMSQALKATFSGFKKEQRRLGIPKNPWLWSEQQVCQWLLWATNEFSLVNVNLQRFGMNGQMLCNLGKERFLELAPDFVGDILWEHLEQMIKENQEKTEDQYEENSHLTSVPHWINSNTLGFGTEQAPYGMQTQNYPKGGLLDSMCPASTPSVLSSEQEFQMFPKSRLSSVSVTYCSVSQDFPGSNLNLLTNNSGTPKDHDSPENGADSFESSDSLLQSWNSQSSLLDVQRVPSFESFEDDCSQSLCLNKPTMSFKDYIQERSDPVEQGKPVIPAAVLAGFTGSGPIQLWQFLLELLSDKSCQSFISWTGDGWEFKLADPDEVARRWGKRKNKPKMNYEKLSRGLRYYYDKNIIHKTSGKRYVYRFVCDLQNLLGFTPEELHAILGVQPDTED
Particulars: protein: recombinant; tags: N-terminal GST; dsDNA, one strand shown. The method, boiled down:
as §1

Assay [14] addresses T9, SPDEF (Homo sapiens, UniProt O95238 1-335).
T9 sequence: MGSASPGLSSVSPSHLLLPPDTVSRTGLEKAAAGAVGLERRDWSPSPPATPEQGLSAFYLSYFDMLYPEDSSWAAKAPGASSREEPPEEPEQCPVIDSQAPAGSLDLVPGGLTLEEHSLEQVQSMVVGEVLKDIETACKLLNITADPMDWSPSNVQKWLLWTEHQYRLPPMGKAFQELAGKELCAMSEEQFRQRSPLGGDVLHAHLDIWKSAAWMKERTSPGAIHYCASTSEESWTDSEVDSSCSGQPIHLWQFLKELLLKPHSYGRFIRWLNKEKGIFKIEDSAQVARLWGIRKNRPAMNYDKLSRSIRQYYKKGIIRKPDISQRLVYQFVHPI
Conditions: protein: recombinant; tags: N-terminal GST; dsDNA, one strand shown. The essentials: as §1

For assay [15], the target named is T10, ETV7 (Homo sapiens, UniProt Q9Y603 1-341).
T10 sequence: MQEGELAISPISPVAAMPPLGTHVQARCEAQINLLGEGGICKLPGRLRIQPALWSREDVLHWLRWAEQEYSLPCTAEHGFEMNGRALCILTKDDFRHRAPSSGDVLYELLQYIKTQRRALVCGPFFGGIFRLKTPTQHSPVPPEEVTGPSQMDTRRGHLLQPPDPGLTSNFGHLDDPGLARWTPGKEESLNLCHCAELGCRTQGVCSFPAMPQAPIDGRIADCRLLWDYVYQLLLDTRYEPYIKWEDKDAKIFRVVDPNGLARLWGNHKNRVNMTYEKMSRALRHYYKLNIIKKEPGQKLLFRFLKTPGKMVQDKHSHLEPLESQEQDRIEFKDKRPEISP
Conditions: protein: recombinant; tags: N-terminal GST; dsDNA, one strand shown. The essentials: as §1

In assay [16] the target is T11, ELF5 (Homo sapiens, UniProt Q9UKW6-2 1-255).
T11 sequence: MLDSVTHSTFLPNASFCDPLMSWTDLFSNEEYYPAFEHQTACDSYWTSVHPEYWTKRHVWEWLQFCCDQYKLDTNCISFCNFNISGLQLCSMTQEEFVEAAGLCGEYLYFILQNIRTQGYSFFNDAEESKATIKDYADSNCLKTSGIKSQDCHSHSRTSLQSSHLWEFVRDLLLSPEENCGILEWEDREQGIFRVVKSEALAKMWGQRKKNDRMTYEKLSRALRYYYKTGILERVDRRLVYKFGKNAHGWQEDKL
Conditions: protein: recombinant; tags: N-terminal GST; dsDNA, one strand shown. The essentials:
as §1

In assay [17] the target is T12, ETV3 (Homo sapiens, UniProt P41162-2 1-143).
T12 sequence: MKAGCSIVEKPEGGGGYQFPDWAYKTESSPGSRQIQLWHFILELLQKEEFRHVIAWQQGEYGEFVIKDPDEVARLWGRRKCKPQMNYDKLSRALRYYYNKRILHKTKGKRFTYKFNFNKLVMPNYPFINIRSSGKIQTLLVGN
Conditions: protein: recombinant; tags: N-terminal GST; dsDNA, one strand shown. The essentials:
as §1

Assay [18] addresses ETV6 (Homo sapiens, UniProt P41212 1-452). Particulars: protein: recombinant; tags: N-terminal GST; dsDNA, one strand shown. The essentials: as §1

ELF4, sequence (Q99607 whole entry): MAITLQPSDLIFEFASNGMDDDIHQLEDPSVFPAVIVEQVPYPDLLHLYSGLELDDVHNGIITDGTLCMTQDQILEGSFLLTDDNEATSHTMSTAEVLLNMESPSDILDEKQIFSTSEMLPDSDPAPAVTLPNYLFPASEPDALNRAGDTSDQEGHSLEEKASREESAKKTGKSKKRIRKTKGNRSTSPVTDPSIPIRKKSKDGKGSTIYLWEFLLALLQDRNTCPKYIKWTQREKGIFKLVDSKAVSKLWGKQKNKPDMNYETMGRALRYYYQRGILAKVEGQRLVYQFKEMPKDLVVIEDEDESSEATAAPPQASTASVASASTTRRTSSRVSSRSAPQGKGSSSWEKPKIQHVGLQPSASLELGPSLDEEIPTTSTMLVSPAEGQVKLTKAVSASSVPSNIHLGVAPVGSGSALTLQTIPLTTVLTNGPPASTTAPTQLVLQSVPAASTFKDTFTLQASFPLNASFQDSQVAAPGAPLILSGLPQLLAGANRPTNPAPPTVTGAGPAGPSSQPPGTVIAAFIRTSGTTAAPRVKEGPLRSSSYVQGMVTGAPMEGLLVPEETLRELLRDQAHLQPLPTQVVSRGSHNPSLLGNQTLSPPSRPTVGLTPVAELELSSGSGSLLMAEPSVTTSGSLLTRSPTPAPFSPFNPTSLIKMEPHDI
HSF1, sequence (Q00613 whole entry): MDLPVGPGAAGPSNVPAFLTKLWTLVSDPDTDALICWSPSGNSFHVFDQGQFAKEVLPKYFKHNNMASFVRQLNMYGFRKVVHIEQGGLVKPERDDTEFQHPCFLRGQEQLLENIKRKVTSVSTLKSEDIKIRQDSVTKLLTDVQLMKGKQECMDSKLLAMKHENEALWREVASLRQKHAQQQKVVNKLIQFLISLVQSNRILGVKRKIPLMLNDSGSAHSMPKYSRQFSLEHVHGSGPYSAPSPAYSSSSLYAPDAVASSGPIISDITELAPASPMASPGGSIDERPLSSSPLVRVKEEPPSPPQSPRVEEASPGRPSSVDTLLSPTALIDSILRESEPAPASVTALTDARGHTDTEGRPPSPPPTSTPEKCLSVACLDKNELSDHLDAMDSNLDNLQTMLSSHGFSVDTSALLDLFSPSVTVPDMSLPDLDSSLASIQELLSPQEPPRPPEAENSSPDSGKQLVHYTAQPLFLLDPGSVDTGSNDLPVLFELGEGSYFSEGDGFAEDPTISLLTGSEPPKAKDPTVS
ETV1, sequence (P50549 whole entry): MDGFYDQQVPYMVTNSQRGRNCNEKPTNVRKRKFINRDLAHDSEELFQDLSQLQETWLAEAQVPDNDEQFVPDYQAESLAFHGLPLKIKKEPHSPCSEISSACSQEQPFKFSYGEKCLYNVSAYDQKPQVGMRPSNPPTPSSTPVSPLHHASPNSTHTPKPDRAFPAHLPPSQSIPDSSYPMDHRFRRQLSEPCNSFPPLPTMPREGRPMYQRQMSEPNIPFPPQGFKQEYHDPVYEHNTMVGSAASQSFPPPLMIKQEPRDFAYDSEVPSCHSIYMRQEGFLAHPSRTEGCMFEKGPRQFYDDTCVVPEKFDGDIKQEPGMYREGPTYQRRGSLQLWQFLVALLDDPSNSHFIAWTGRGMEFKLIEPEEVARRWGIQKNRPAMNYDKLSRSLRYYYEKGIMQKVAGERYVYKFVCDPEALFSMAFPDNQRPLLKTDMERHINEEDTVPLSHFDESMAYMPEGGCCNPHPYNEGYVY
CRX, sequence (O43186 whole entry): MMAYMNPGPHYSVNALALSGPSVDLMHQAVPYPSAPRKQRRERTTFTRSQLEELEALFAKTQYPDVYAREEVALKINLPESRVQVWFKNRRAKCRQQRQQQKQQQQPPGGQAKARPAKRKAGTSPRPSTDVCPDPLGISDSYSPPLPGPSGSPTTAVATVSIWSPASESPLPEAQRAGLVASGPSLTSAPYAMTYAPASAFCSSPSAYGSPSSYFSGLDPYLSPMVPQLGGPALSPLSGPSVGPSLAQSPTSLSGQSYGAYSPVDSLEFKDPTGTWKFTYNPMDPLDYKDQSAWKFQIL
ETV5, sequence (P41161 whole entry): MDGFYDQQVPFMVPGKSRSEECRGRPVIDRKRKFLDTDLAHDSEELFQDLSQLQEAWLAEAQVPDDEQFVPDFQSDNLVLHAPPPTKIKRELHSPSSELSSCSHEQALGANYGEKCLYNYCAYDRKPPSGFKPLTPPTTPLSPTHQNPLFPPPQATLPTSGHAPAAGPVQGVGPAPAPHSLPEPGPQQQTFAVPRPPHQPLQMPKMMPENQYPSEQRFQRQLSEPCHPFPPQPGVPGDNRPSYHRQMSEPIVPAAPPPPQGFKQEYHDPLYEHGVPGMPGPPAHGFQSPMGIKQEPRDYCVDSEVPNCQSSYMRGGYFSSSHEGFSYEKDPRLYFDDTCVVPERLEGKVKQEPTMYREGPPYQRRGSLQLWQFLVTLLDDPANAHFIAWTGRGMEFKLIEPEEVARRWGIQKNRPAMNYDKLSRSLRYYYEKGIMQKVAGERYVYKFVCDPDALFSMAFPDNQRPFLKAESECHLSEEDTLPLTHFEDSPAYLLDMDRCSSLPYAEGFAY
ETV6, sequence (P41212 whole entry): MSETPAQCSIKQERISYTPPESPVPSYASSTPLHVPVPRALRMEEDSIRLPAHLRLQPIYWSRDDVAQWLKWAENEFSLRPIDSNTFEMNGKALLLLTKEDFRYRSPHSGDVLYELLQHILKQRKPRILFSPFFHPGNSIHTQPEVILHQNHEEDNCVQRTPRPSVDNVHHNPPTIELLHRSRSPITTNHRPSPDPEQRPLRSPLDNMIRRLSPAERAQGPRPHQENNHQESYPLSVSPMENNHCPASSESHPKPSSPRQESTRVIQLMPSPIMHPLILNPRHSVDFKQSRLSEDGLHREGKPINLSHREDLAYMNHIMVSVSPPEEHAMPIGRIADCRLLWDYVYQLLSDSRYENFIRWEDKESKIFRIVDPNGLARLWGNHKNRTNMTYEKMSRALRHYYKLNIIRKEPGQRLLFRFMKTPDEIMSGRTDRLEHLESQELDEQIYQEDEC

With CTGGAT, the binding signal is 1.38 fold enrichment (6-mer frequency, TF over GST control) in assay [1]; 1.4 fold enrichment (6-mer frequency, TF over GST control) in [2]; 2.19 fold enrichment (6-mer frequency, TF over GST control) in assay [3]; 1.34 fold enrichment (6-mer frequency, TF over GST control) in assay [4]; 1.35 fold enrichment (6-mer frequency, TF over GST control) in assay [5]; 1.35 fold enrichment (6-mer frequency, TF over GST control) in assay [6]. In addition, the binding signal in assay [7] was 1.41 fold enrichment (6-mer frequency, TF over GST control); in assay [8], 1.41 fold enrichment (6-mer frequency, TF over GST control); in assay [9], 2.05 fold enrichment (6-mer frequency, TF over GST control); in assay [10], 1.47 fold enrichment (6-mer frequency, TF over GST control); in [11], 1.43 fold enrichment (6-mer frequency, TF over GST control); in assay [12], 1.5 fold enrichment (6-mer frequency, TF over GST control). The binding signal was 1.4 fold enrichment (6-mer frequency, TF over GST control) in assay [13]; 1.42 fold enrichment (6-mer frequency, TF over GST control) in [14]; 1.22 fold enrichment (6-mer frequency, TF over GST control) in assay [15]; 1.3 fold enrichment (6-mer frequency, TF over GST control) in assay [16]; 1.37 fold enrichment (6-mer frequency, TF over GST control) in assay [17]; 1.21 fold enrichment (6-mer frequency, TF over GST control) in assay [18].
